Test [1] is described as follows: A CellTox Green Cytotoxicity Assay to monitor cytotoxicity in HEK293 cells - 32 hour (AID 1224881). Note: nearly all actives have a fitted effect of over 40% in size. The method in brief: (§1)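 Nonlytic real-time cytotoxicity: HEK293 + CellTox Green reagent plated, 5 h preincubation, pintool compound addition (23 nL in DMSO), 37 C for 40 h, fluorescence measured at successive time points.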
Test [2] is described as follows: A CellTox Green Cytotoxicity Assay to monitor cytotoxicity in HepG2 cells - 0 hour (AID 1224882). Note: nearly all actives have a fitted effect of over 35% in size. Put shortly: (§2)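 Read-out is fluorescence of a cyanine dye excluded from live cells that stains DNA of dead HepG2 cells, with signal proportional to cytotoxicity. Plates were read at 0, 8, 16, 24, 32 and 40 h after compound addition.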
Test [3] is described as follows: A CellTox Green Cytotoxicity Assay to monitor cytotoxicity in HepG2 cells - 32 hour (AID 1224883). Note: nearly all actives have a fitted effect of over 50% in size. Put shortly: as §2
The nature of test [4]: A CellTox Green Cytotoxicity Assay to monitor cytotoxicity in HEK293 cells - 8 hour (AID 1224884). Note: nearly all actives have a fitted effect of over 35% in size. Put shortly: as §1
The nature of test [5]: qHTS RealTime-Glo MT Cell Viability Assay in HepG2 cells - 16 hour (AID 1224885). Note: nearly all actives have a fitted effect of over 50% in size. The method in brief: (§3)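 Real-time, nonlytic viability: 600 HepG2 cells/well mixed with NanoLuc enzyme plus prosubstrate; 5 h settle, compound (DMSO) added by pintool; luminescence monitored over 40 h at 37 C.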
Test [6] is described as follows: qHTS RealTime-Glo MT Cell Viability Assay in HEK293 cells - 24 hour (AID 1224886). Note: top concentration of the series differs between compounds; nearly all actives have a fitted effect of over 50% in size. Put shortly:
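Cells + reagent dispensed (600 cells/well, HEK293) → 5 h at 37 C/5% CO2 → 23 nL compound in DMSO pinned → 40 h at 37 C → luminescence read at 0, 8, 16, 24, 32, 40 h.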
(In general: In qHTS, concentration-response curves come from the screen itself.)

Test [7] is described as follows: qHTS RealTime-Glo MT Cell Viability Assay in HEK293 cells - 8 hour (AID 1224887). Note: top concentration of the series differs between compounds; nearly all actives have a fitted effect of over 50% in size. The method in brief: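 Cells were seeded together with NanoLuc luciferase and a prosubstrate that viable cells reduce to a luciferase substrate. After a 5 h incubation at 37 C/5% CO2, compounds were added and luminescence was measured repeatedly during 40 h of treatment.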
Test [8] is described as follows: A CellTox Green Cytotoxicity Assay to monitor cytotoxicity in HEK293 cells - 16 hour (AID 1224888). Note: nearly all actives have a fitted effect of over 35% in size. The method in brief: as §1
A short description of test [9]: qHTS RealTime-Glo MT Cell Viability Assay in HepG2 cells - 0 hour (AID 1224889). Note: nearly all actives have a fitted effect of over 50% in size. The method in brief:
as §3

Test [10] is described as follows: A CellTox Green Cytotoxicity Assay to monitor cytotoxicity in HepG2 cells - 8 hour (AID 1224890). Note: nearly all actives have a fitted effect of over 45% in size. The method in brief:
as §2

Test [11] is described as follows: qHTS assay to identify small molecule antagonists of the estrogen receptor alpha (ER-alpha) signaling pathway using the BG1 cell line in the presence of 0.1 nM 17-beta-estradiol - cell viability counter screen (AID 1259241). Note: nearly all actives have a fitted effect of over 40% in size. The method in brief:
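Following 5 days in phenol red-free medium with charcoal-stripped serum, VM7Luc4E2 cells received test compounds alongside 0.1 nM 17beta-estradiol (final) at 37C for 22 hr. Live cells were then quantified via protease-substrate fluorescence.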

A short description of test [12]: qHTS assay to identify small molecule antagonists of the androgen receptor (AR) signaling pathway using the MDA cell line in the presence of 0.5 nM R1881 - cell viability counter screen (AID 1259242). Note: nearly all actives have a fitted effect of over 45% in size. The method in brief:
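Counter screen for cytotoxicity run in the same wells as the AR antagonist reporter screen: MDA-kb2 cells were treated 16 hr with test compounds and 0.5 nM R1881, then live-cell protease activity was measured by fluorescence.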

Test [13] deals with Estrogen receptor (Homo sapiens) (UniProt P03372). Nature of the test: qHTS assay to identify small molecule antagonists of the estrogen receptor alpha (ER-alpha) signaling pathway using the BG1 cell line in the presence of 0.1 nM 17-beta-estradiol (AID 1259244). Note: nearly all actives have a fitted effect of over 50% in size. The method in brief: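 Cells: VM7Luc4E2, endogenous ER-alpha, 4x ERE-luc stable. Pre-culture 5 d, phenol red-free, charcoal-stripped FBS. Plated 24 h, compound + E2 0.1 nM final, 22 h 37C/5% CO2. Readout ONE-Glo luminescence.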

Test [14] is described as follows: qHTS assay to identify small molecule HDAC inhibitors (AID 1259364). Note: top concentration of the series differs between compounds; nearly all actives have a fitted effect of over 45% in size. The method in brief:
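Luminescence from a cell-permeant luminogenic class I/II HDAC substrate reports endogenous deacetylase activity in intact HCT-116 cells treated with compounds for 2 h.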

Test [15] in a line: qHTS assay to identify small molecule agonists of the sonic hedgehog signaling (Shh) pathway - cell viability counter screen (AID 1259366). Note: nearly all actives have a fitted effect of over 50% in size. The method in brief: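 Compounds in DMSO were pin-transferred onto 3T3 Gli1-Luc cells that had settled 4hr; plates then stood 24hr at 37C and 5% CO2. One hour before the end, CellTiter-Fluor was added and fluorescence recorded.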
A short description of test [16]: qHTS assay to identify small molecule antagonists of the sonic hedgehog signaling (Shh) pathway - cell viability counter screen (AID 1259367). Note: nearly all actives have a fitted effect of over 55% in size. Note: potency is the fitted concentration of half-maximal effect. The method in brief:
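Seed 3T3 Gli1-Luc cells at 2,000 per well; incubate 4 hr; add compound in DMSO, then conditioned medium; incubate at 37C with 5% CO2; add CellTiter-Fluor after 23 hr; read fluorescence 1 hr later.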

Test [17] is described as follows: qHTS assay to identify small molecule agonists of the sonic hedgehog signaling (Shh) pathway (AID 1259368; calls by dose curve;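 note: NIH/3T3-derived 3T3Gli1-Luc cells carrying a stable Gli1-driven firefly luciferase reporter; series mostly up to about 92 µM; nearly all actives have a fitted effect of over 15% in size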). Put shortly:
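3T3Gli1-Luc (NIH/3T3 clone, stable Gli1-Luc); 4 hr pre-incubation, then cpd in DMSO 24 hr, 37 C/5% CO2; luciferase reagent 30 min RT; luminescence.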

Test [18] can be described thus: qHTS assay to identify small molecule phospholipidosis (PLD) inducers (AID 1259344; active = well fitted curve in the direction sought with a large enough effect; an effect the other way counts as inactive or inconclusive). The method in brief: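 Quantitative HTS in HepG2: compound plus LipidTOX Red dye for 24 h, paraformaldehyde fixation with Hoechst 33342, widefield high-content imaging; amiodarone as positive and DMSO as negative control.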
Test [19] is described as follows: qHTS assay to identify small molecule HDAC inhibitors - cell viability counter screen (AID 1259365). The method in brief: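 HCT-116 wild-type, overnight attachment; 2hr drug exposure, 37C; CellTiter-Glo luminescent ATP readout after 30min RT.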
Test [20] deals with Androgen receptor (Homo sapiens) (UniProt P10275). Nature of the test: qHTS assay to identify small molecule antagonists of the androgen receptor (AR) signaling pathway using the MDA cell line in the presence of 0.5 nM R1881 (AID 1259243). Note: nearly all actives have a fitted effect of over 50% in size. The method in brief:
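Luciferase luminescence is the read-out: compounds are tested for suppressing 0.5 nM R1881-driven MMTV reporter activity in MDA-kb2 cells after 16 hr at 37C.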

Unmarked numbers belong to inactive results. Inconclusive results are not listed. Active and inactive are the calls of the source. Unless noted, calls come from the whole dose curve; as a rule, active = well fitted curve in the direction sought with a large enough effect in the repeat runs; inconclusive = weak or mixed curves; inactive = no such curve, though single readings can be large; an effect the other way counts as inactive or inconclusive.

Chain of Estrogen receptor (Homo sapiens) (P03372 whole entry, looked up): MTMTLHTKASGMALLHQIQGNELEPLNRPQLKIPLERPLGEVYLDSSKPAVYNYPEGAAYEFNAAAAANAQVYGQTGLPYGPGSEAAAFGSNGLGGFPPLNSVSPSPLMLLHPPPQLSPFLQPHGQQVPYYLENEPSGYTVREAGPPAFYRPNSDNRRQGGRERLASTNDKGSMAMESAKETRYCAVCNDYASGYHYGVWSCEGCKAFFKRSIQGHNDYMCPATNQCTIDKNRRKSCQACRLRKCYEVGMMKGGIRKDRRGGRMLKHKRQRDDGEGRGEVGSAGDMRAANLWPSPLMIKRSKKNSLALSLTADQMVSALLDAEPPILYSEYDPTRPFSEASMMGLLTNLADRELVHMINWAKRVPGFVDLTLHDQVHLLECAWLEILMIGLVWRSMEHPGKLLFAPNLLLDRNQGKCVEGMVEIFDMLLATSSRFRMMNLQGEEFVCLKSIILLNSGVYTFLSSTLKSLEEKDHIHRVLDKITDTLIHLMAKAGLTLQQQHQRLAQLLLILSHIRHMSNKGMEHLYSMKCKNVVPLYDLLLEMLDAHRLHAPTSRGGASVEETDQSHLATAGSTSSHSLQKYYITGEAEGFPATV
Chain of Androgen receptor (Homo sapiens) (P10275 whole entry, looked up): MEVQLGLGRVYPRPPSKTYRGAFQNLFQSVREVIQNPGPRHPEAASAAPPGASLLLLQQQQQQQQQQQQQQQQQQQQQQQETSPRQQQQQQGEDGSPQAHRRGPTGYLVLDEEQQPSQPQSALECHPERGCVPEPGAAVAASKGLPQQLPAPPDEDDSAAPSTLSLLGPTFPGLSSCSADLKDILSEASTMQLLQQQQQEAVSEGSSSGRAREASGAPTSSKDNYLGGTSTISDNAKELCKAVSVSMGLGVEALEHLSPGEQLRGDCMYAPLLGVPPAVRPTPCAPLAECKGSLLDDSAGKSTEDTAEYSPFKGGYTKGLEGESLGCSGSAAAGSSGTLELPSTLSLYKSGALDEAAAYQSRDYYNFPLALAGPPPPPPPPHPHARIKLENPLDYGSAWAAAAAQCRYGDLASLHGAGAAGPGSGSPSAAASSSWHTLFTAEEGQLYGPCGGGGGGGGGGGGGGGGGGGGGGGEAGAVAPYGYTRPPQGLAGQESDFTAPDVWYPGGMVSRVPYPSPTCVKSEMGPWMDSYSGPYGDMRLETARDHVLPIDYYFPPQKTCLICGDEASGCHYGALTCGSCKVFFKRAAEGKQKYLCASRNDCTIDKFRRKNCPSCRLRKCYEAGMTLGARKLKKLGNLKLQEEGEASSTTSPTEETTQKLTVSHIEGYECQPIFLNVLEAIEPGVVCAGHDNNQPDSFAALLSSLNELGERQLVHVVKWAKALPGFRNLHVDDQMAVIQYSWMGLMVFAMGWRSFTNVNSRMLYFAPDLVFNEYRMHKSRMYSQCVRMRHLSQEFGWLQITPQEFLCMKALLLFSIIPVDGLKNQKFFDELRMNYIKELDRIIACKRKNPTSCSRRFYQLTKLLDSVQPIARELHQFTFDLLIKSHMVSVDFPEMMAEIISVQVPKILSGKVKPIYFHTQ

Take `ClC(Cl)C(Cl)(Cl)Cl`: the Potency entry in test [1], in test [2], in test [3], in test [4], in test [5] and in test [6] was “inactive” each time. Also, the Potency entry in test [7], in test [8], in test [9], in [10], in [11] and in test [12] was “inactive” each time. For the same compound, the Potency entry in test [13], in test [14], in test [15], in test [16] and in [17] was “inactive” throughout.
With `CC(C)C(Br)C(=O)NC(N)=O` (configuration not stated), the Potency result in test [1], in [2], in test [3], in test [4], in [5] and in test [6] was “inactive” each time. For the same compound, the Potency result in [7], in test [8], in test [9], in test [10], in test [11] and in [12] was “inactive” throughout. For the same compound, the Potency entry in [13], in [14], in test [19], in test [15], in test [16] and in test [17] was “inactive” in each case. The outcome in test [18] was inactive.
In the case of `CCN(CC)CCN1C(=O)CN=C(c2ccccc2F)c2cc(Cl)ccc21`, the Potency entry in [1], in [2], in test [3], in test [4], in test [5] and in test [6] was “inactive” in each case. For the same compound, the Potency result in test [7], in test [8], in [9], in test [10], in test [11] and in [12] was “inactive” in each case. In addition, the Potency entry in test [13], in test [14], in [19], in [15], in test [16] and in test [17] was “inactive” each time.
Turning to `CC1CN1` (configuration not stated), the Potency result in test [1], in test [2], in [3], in test [4], in test [5] and in test [6] was “inactive” in each case. In addition, the Potency result in test [7], in [8], in test [9], in test [10], in test [11] and in [12] was “inactive” throughout. Besides, the Potency entry in test [13], in test [14], in test [19], in test [15], in [16] and in test [17] was “inactive” in each case.
As for `CC(C)=CC1C(C(=O)OC(C#N)c2cccc(Oc3ccccc3)c2)C1(C)C` (configuration not stated), the Potency entry in test [1], in test [2], in [3], in test [4], in test [5] and in [6] was “inactive” each time. In addition, the Potency result in test [7], in test [8], in test [9], in test [10], in test [11] and in test [12] was “inactive” throughout. In addition, the Potency entry in [20], in test [14], in [19], in [15], in [16] and in [17] was “inactive” each time.
Consider `N#CSCc1ccccc1`, for which the Potency result in [1], in test [2], in test [3], in test [4], in [5] and in test [6] was “inactive” each time. In addition, the Potency entry in [7], in [8], in test [9], in test [10], in [11] and in test [12] was “inactive” throughout. Besides, the Potency entry in test [13], in test [14], in test [19] and in [17] was “inactive” in each case.
Consider `CCNS(=O)(=O)C(F)(F)C(F)(F)C(F)(F)C(F)(F)C(F)(F)C(F)(F)C(F)(F)C(F)(F)F`, for which the Potency entry in test [1], in test [2], in [3], in test [4], in [5] and in test [6] was “inactive” in each case. Further, the Potency result in test [7], in test [9], in test [10], in test [11], in test [12] and in [20] was “inactive” in each case. The Potency entry in test [14], in test [19] and in test [17] was “inactive” in each case. Besides, the Potency in [16] is 65.7 µM (active).

(Values after PubChem BioAssay (Tox21).)
